What all share (details): mRNA level, 48 h; actives raise or lower the signal
Read-out in test [1]: Lipoprotein lipase (LPL), LPL (gene 4023)
Kind of test: LTEA_HepaRG_LPL: Life Technologies and Expression Analysis (LTEA) Assay for Lipoprotein lipase (LPL) using HepaRG (AID 2283515). The method in brief:
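Differentiated HepaRG cells, plated 48 h, then exposed 48 h in serum-free induction medium to 8 concentrations (top 100 uM, half-log steps) in 0.5% DMSO, duplicate. LPL mRNA measured by qRT-PCR, normalized to ACTB, GAPDH and POLR2A.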

Read-out in test [2]: MicroRNA 122 (MIR122), gene 406906
Kind of test: LTEA_HepaRG_MIR122: Life Technologies and Expression Analysis (LTEA) Assay for MicroRNA 122 (MIR122) using HepaRG (AID 2283516). Note: the transcript read is the microRNA miR-122. The method in brief:
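HepaRG plated 48 h, switched to serum-free induction medium, then treated in duplicate for 48 h (100 uM top, half-log steps, 0.5% DMSO vehicle). RNA isolated, qRT-PCR performed, concentration-response fitted both directions relative to DMSO.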

Read-out in test [3]: Paternally Expressed 10 (PEG10), PEG10 (gene 23089)
Kind of test: LTEA_HepaRG_PEG10: Life Technologies and Expression Analysis (LTEA) Assay for Paternally Expressed 10 (PEG10) using HepaRG (AID 2283520). The method in brief:
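HepaRG, 48 h post-plating → serum-free induction medium → 48 h chemical exposure (duplicate, 8-pt, max 100 uM, half-log, 0.5% DMSO) → lysis in RLT → TaqMan qRT-PCR for PEG10, ACTB/GAPDH/POLR2A normalisation.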

Read-out in test [4]: Protein phosphatase 2A (PPP2R4), PTPA (gene 5524)
Kind of test: LTEA_HepaRG_PPP2R4: Life Technologies and Expression Analysis (LTEA) Assay for Protein phosphatase 2A (PPP2R4) using HepaRG (AID 2283522). The method in brief:
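Readout is PPP2R4 transcript level by microfluidic qRT-PCR after 48 h chemical treatment of human HepaRG liver cells. Concentrations spanned 100 uM downward in half-log steps; gain or loss of signal was fitted relative to DMSO.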

Read-out in test [5]: Phosphatase and tensin (PTEN), PTEN (gene 5728)
Kind of test: LTEA_HepaRG_PTEN: Life Technologies and Expression Analysis (LTEA) Assay for Phosphatase and tensin (PTEN) using HepaRG (AID 2283523). The method in brief: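 HepaRG cells, 48 h after plating, exposed in duplicate for 48 h in serum-free induction medium to 8 half-log concentrations up to 100 uM (0.5% DMSO). PTEN mRNA by qRT-PCR, normalized to ACTB, GAPDH, POLR2A; bidirectional fit versus DMSO.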

Read-out in test [6]: solute carrier (SLC22A1), SLC22A1 (gene 6580)
Kind of test: LTEA_HepaRG_SLC22A1: Life Technologies and Expression Analysis (LTEA) Assay for solute carrier (SLC22A1) using HepaRG (AID 2283524). The method in brief: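 Differentiated human HepaRG cells in serum-free induction medium, exposed 48 h in duplicate to 8-point half-log series from 100 µM top in 0.5% DMSO. SLC22A1 mRNA by TaqMan qRT-PCR normalized to ACTB, GAPDH, POLR2A; bidirectional fit versus DMSO.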

Read-out in test [7]: Pyruvate Dehydrogenase Kinase 4 (PDK4), PDK4 (gene 5166)
Kind of test: LTEA_HepaRG_PDK4: Life Technologies and Expression Analysis (LTEA) Assay for Pyruvate Dehydrogenase Kinase 4 (PDK4) using HepaRG (AID 2283525). The essentials:
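HepaRG cells plated 48 h, then switched to serum-free induction medium and exposed in duplicate for 48 h to 8 half-log concentrations from 100 uM in 0.5% DMSO. PDK4 mRNA measured by qRT-PCR, normalized to ACTB, GAPDH and POLR2A; bidirectional fit versus DMSO.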

Read-out in test [8]: NAD(P)H dehydrogenase [quinone] 1 (NQO1), NQO1 (gene 1728)
Kind of test: LTEA_HepaRG_NQO1: Life Technologies and Expression Analysis (LTEA) Assay for NAD(P)H dehydrogenase [quinone] 1 (NQO1) using HepaRG (AID 2283526). The method in brief: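 HepaRG, 48 h post-plating → serum-free induction medium → test chemical 48 h (duplicate, 100 uM top, half-log x8, 0.5% DMSO) → RNA isolation → qRT-PCR, ACTB/GAPDH/POLR2A normalization; bidirectional curve fit vs DMSO baseline.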

Read-out in test [9]: Nuclear factor erythroid 2-related factor 2 (Homo sapiens) (UniProt Q16236)
Kind of test: LTEA_HepaRG_NFE2L2: Life Technologies and Expression Analysis (LTEA) Assay for Nuclear factor erythroid 2-related factor 2 (NFE2L2) Transcription Factor using HepaRG (AID 2283527).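 For outcome: TaqMan qRT-PCR transcript level normalised to ACTB GAPDH and POLR2A housekeeping genes.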 The essentials:
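Differentiated human HepaRG cells, serum-free induction medium, exposed 48 h in duplicate to eight half-log concentrations up to 100 uM in 0.5% DMSO. NFE2L2 mRNA by Fluidigm TaqMan qRT-PCR, normalised to ACTB, GAPDH, POLR2A; bidirectional change versus DMSO.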

Read-out in test [10]: succinate dehydrogenase complex iron sulfur subunit B (SDHB), SDHB (gene 6390)
Kind of test: LTEA_HepaRG_SDHB: Life Technologies and Expression Analysis (LTEA) Assay for succinate dehydrogenase complex iron sulfur subunit B (SDHB) using HepaRG (AID 2283528). The method in brief:
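Readout is SDHB transcript level by qRT-PCR, normalised to three housekeeping genes and fitted bidirectionally against 0.5% DMSO vehicle. Human HepaRG cells were treated for 48 h at up to 100 uM.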

Read-out in test [11]: solute carrier (SLCO1B1), SLCO1B1 (gene 10599)
Kind of test: LTEA_HepaRG_SLCO1B1: Life Technologies and Expression Analysis (LTEA) Assay for solute carrier (SLCO1B1) using HepaRG (AID 2283530). The method in brief:
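Gain or loss of SLCO1B1 mRNA is fitted against the 0.5% DMSO vehicle in human HepaRG liver cells treated 48 h at up to 100 uM in half-log steps. Expression comes from qRT-PCR normalized to endogenous controls.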

Read-out in test [12]: sulfotransferase 2A1 (SULT2A1), SULT2A1 (gene 6822)
Kind of test: LTEA_HepaRG_SULT2A1: Life Technologies and Expression Analysis (LTEA) Assay for sulfotransferase 2A1 (SULT2A1) using HepaRG (AID 2283531). The method in brief:
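Cells were plated and cultured 48 h, switched to serum-free induction medium, then dosed in duplicate for 48 h (8 concentrations, max 100 uM). RNA was isolated and SULT2A1 expression measured by qRT-PCR; gain or loss of signal fitted relative to DMSO.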

Read-out in test [13]: Transforming Growth Factor (TGFA), TGFA (gene 7039)
Kind of test: LTEA_HepaRG_TGFA: Life Technologies and Expression Analysis (LTEA) Assay for Transforming Growth Factor (TGFA) using HepaRG (AID 2283532). The method in brief: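 Differentiated HepaRG cells exposed 48 hours in serum-free induction medium, 0.5% DMSO vehicle, 8-point half-log series from 100 uM, in duplicate. TGFA mRNA by TaqMan qRT-PCR, normalised to ACTB, GAPDH, POLR2A; bidirectional fit versus DMSO.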

Read-out in test [14]: Transforming Growth Factor (TGFB1), TGFB1 (gene 7040)
Kind of test: LTEA_HepaRG_TGFB1: Life Technologies and Expression Analysis (LTEA) Assay for Transforming Growth Factor (TGFB1) Transporter using HepaRG (AID 2283533). The method in brief:
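Expression change of TGFB1 in human HepaRG cells is measured after a 48 h chemical exposure, up to 100 uM in 0.5% DMSO vehicle. Curves are fitted in both directions relative to the DMSO baseline.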

Read-out in the next test: TIMP1, TIMP1 (gene 7076)
Kind of test: LTEA_HepaRG_TIMP1: Life Technologies and Expression Analysis (LTEA) Assay for TIMP1 using HepaRG (AID 2283534).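 For outcome: TaqMan qRT-PCR signal normalized to ACTB GAPDH and POLR2A housekeeping genes.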 The method in brief: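 We dosed human liver HepaRG cultures for 48 hours with up to 100 uM test chemical and measured TIMP1 expression by qRT-PCR. Activity in either direction is fitted relative to the 0.5% DMSO vehicle.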

Read-out in a further test: MYC, MYC (gene 4609)
Kind of test: LTEA_HepaRG_MYC: Life Technologies and Expression Analysis (LTEA) Assay for MYC using HepaRG (AID 2283518). The method in brief:
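Cells are thawed, plated and cultured 48 h, then treated for 48 h with test chemicals (eight half-log concentrations from 100 uM, 0.5% DMSO vehicle). RNA is isolated and MYC expression quantified by qRT-PCR against three housekeeping genes.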

Read-out in test [15]: Nuclear factor NF-kappa-B p105 subunit (Homo sapiens) (UniProt P19838)
Kind of test: LTEA_HepaRG_NFKB1: Life Technologies and Expression Analysis (LTEA) Assay for Nuclear Factor Kappa B Subunit 1 (NFKB1) using HepaRG (AID 2283521). The essentials: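 HepaRG, 48 h exposure; 8-pt half-log series from 100 uM in 0.5% DMSO; duplicates. Readout: NFKB1 mRNA by qRT-PCR (Fluidigm arrays), housekeeping-normalized. Gain/loss fit vs DMSO baseline.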

Read-out in test [16]: Signal transducer and activator of transcription 3 (Homo sapiens) (UniProt P40763)
Kind of test: LTEA_HepaRG_STAT3: Life Technologies and Expression Analysis (LTEA) Assay for Signal transducer and activator of transcription (STAT3) using HepaRG (AID 2283529). The essentials: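 Differentiated HepaRG cells, serum-free induction medium, dosed 48 h in duplicate, 8 half-log concentrations from 100 uM in 0.5% DMSO. STAT3 mRNA by qRT-PCR, normalised to ACTB, GAPDH, POLR2A; bidirectional fit versus DMSO.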

Read-out in test [17]: matrix metalloproteinase-3 (MMP3), MMP3 (gene 4314)
Kind of test: LTEA_HepaRG_MMP3: Life Technologies and Expression Analysis (LTEA) Assay for matrix metalloproteinase-3 (MMP3) using HepaRG (AID 2283519). The method in brief:
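HepaRG cells (~100,000/well) in serum-free induction medium were dosed in duplicate for 48 h with an 8-point half-log series from 100 uM, 0.5% DMSO. MMP3 mRNA was quantified by Fluidigm TaqMan qRT-PCR, normalized to three housekeeping genes.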

Here are results for three compounds from PubChem BioAssay (EPA / NIEHS).

Active and inactive are the calls of the source. Rule for the calls: active = hit-call score of the fitted dose curve at least 0.9, where 1 is the maximum; inactive = score below 0.9.

The AC50 is the concentration giving half of the maximal activity seen.

Nuclear factor erythroid 2-related factor 2 (Homo sapiens), sequence (Q16236 whole entry, looked up): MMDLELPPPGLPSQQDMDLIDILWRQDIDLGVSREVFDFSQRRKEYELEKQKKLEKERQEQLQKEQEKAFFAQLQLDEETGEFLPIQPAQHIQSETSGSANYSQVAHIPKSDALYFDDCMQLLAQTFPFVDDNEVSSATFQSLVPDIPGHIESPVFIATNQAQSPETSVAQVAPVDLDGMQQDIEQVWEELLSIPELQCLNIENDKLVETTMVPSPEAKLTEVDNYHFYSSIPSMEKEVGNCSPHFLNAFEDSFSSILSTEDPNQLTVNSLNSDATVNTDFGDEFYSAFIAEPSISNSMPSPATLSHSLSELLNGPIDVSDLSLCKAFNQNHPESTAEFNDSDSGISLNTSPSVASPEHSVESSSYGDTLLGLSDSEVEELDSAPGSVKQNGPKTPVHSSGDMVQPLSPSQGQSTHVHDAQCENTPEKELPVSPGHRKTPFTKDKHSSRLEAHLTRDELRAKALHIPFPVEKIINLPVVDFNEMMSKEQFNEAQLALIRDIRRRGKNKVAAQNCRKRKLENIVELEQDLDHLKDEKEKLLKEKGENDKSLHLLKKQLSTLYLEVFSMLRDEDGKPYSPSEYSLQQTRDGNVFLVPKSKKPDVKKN
Signal transducer and activator of transcription 3 (Homo sapiens), sequence (P40763 whole entry, looked up): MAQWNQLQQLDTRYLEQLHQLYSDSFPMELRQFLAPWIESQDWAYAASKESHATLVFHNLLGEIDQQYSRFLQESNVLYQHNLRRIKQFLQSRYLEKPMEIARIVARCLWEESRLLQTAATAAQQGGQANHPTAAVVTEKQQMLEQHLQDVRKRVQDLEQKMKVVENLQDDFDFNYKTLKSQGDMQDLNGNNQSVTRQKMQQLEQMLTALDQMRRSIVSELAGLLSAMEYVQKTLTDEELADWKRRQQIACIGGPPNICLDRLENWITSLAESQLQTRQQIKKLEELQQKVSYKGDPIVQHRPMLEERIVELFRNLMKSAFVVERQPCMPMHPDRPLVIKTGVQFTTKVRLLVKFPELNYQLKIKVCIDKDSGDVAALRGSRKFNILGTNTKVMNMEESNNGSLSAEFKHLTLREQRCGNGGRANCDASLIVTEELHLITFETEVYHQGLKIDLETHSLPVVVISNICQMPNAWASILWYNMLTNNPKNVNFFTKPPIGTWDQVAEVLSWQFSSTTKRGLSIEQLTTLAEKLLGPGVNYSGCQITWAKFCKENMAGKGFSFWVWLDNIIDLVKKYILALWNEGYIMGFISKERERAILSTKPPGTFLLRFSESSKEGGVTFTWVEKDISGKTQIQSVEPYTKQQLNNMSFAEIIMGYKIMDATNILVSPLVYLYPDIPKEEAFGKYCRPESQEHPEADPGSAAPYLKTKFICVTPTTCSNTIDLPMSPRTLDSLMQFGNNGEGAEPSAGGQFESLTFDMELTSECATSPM
Nuclear factor NF-kappa-B p105 subunit (Homo sapiens), sequence (P19838 whole entry, looked up): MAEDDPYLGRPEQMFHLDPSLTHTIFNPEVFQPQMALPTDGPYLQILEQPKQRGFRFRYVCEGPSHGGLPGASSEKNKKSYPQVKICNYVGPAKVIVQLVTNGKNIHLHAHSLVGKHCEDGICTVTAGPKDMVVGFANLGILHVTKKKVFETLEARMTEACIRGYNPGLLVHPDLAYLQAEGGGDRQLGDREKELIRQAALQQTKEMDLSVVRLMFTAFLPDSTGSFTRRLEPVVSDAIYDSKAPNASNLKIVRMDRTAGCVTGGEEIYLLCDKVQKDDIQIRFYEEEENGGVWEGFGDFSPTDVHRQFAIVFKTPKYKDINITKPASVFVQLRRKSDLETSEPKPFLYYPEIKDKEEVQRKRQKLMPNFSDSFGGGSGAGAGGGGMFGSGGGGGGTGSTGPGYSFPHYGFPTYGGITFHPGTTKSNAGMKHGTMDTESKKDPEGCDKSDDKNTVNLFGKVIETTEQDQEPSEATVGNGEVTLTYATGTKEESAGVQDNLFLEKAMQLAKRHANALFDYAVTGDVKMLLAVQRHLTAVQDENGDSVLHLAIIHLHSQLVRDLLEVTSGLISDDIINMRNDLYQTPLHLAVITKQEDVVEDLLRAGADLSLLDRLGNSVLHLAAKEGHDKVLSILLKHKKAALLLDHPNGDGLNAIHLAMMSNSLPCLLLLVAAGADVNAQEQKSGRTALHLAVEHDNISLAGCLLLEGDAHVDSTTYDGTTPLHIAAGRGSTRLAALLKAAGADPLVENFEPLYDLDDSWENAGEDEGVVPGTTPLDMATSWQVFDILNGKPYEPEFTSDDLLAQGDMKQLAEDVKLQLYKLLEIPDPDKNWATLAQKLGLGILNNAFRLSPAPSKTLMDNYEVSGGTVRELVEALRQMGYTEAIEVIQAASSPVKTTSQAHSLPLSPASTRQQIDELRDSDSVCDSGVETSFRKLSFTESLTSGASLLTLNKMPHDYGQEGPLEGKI

For `Clc1ccccc1C(c1ccccc1)(c1ccccc1)n1ccnc1`, the AC50 in test [1] was 89.8 µM (active); in test [2], 17.3 µM (active); in test [4], 92.2 µM (active); in [5], 87.2 µM (active); in test [6], 23.1 µM (active); in [7], 28.3 µM (active). Besides, the AC50 in test [9] was 14.5 µM (active); in [10] it was 90.5 µM (active); in test [11] it was 23.7 µM (active); in test [12], 23.3 µM (active); in test [13] it was 23.2 µM (active); in test [14], 91.9 µM (active). In addition, the outcome was “inactive” in test [3]; “inactive” in [8]; “inactive” with TIMP1, TIMP1 (gene 7076).

Turning to `O=C(O)Cc1cc(I)c(Oc2ccc(O)c(I)c2)c(I)c1`, the AC50 was 65.7 µM (active) in [1]; 91.3 µM (active) with MYC, MYC (gene 4609); 0.558 µM (active) in test [3]; 71.8 µM (active) in test [15]; 78.8 µM (active) in test [6]; 0.00367 µM (active) in test [7]. Also, the concentration at half-maximal activity (AC50) in test [9] was 85.6 µM (active); in test [11], 82.7 µM (active); in [12] it was 79.5 µM (active); in test [14], 79.5 µM (active). Further, the outcome in test [2] is “inactive”; in test [4], “inactive”; in test [8], “inactive”; in test [10] it was “inactive”; in test [16] it was “inactive”; in the test with TIMP1, TIMP1 (gene 7076), “inactive”.

Take `CC(C)(C)c1csc(-c2cc3cc(OCc4ccccc4CC(=O)O)ccc3o2)n1`: the half-maximal activity concentration (AC50) in test [1] was 81.8 µM (active); in [2], 90.7 µM (active); with MYC, MYC (gene 4609) it was 32 µM (active); in test [17], 85.6 µM (active); in test [3], 50 µM (active); in test [4] it was 85.2 µM (active). Besides, the AC50 in [6] was 25 µM (active); in test [7] it was 12 µM (active); in test [8], 93.4 µM (active); in test [10] it was 84.8 µM (active); in test [16], 91 µM (active); in [11] it was 50 µM (active). Besides, the AC50 in test [12] was 34 µM (active); in test [13], 85.4 µM (active); in test [14] it was 81.9 µM (active); with TIMP1, TIMP1 (gene 7076), 78.4 µM (active). Further, in test [9], the compound was called inactive.
